About 83,000 compounds went through this panel and 20% of them were active in at least one assay; those are over-represented in the sample as a whole.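 The test compound was applied at a single concentration to cells in 96-well plates for 48 hours, and percent growth was recorded.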 Active and inactive are the calls of the source. The calls were made as follows: active = growth percent below 10; inactive = the rest.
How the values were obtained:
Experiment in all cases: NCI-60 one-dose screen, 48 h (100 = growth as untreated, 0 = no growth, -100 = all killed)
[1] = tested on: RPMI-8226 leukemia; conditions: 10 µM unless noted
[2] = tested on: OVCAR-8 ovarian; conditions: 10 µM unless noted
[3] = tested on: OVCAR-5 ovarian; conditions: 10 µM unless noted
[4] = tested on: OVCAR-4 ovarian; conditions: 10 µM unless noted
[5] = tested on: SK-OV-3 ovarian; conditions: 10 µM unless noted
[6] = tested on: IGROV1 ovarian; conditions: 10 µM unless noted
[7] = tested on: OVCAR-3 ovarian; conditions: 10 µM unless noted
[8] = tested on: HS 578T breast; conditions: 10 µM unless noted
[9] = tested on: NCI/ADR-RES ovarian; conditions: 10 µM unless noted
[10] = tested on: T-47D breast; conditions: 10 µM unless noted
[11] = tested on: BT-549 breast; conditions: 10 µM unless noted
[12] = tested on: MDA-MB-435 melanoma; conditions: 10 µM unless noted
[13] = tested on: SW-620 colon; conditions: 10 µM unless noted
[14] = tested on: MCF7 breast; conditions: 10 µM
[15] = tested on: HCT-116 colon; conditions: 10 µM unless noted
[16] = tested on: HCC-2998 colon; conditions: 10 µM unless noted
[17] = tested on: KM12 colon; conditions: 10 µM unless noted

Measured: growth

CCOC(=O)c1ccc(N=Cc2sc(=O)[nH]c2O)cc1
inactive: [1] 101% | [2] 92.1% | [3] 102% | [4] 100% | [5] 91.6% | [6] 87.1% | [7] 103% | [8] 88.1% | [9] 96.8% | [10] 92.3% | [11] 101% | [12] 103% | [13] 100% | [14] 92% | [15] 107% | [16] 101% | [17] 103%

Nc1ccc(-c2ccc(-c3ccccc3N)c3[nH]c4ccccc4c23)cc1
inactive: [2] 33.1% | [3] 56.7% | [4] 67.7% | [5] 28.7% | [6] 53.7% | [7] 19.4% | [8] 40.7% | [10] 15.2% | [11] 53.2% | [13] 29.5% | [14] 19.6% | [15] 22.6% | [16] 42.1% | [17] 23.6%
active: [1] 6.61% | [9] -6.69% | [12] -58.9%

CCOc1cccc(/C=N\Nc2nc(=O)cc(C(=O)OC)s2)c1O
active: [14] 8.66%
inactive: [1] 57.6% | [2] 66.9% | [3] 92.9% | [4] 49.3% | [5] 95.6% | [6] 61.8% | [7] 29.7% | [8] 90.4% | [9] 32.3% | [10] 37.8% | [11] 85.4% | [12] 91.6% | [13] 79.3% | [15] 22% | [16] 78% | [17] 75.3%

Cc1cc(Br)c(N)c(Br)c1
inactive: [1] 99.5% | [2] 101% | [3] 100% | [4] 94.9% | [5] 83.3% | [6] 110% | [7] 108% | [8] 109% | [9] 98% | [10] 92.5% | [11] 94.9% | [12] 97.4% | [13] 101% | [14] 92.3% | [15] 82.8% | [16] 90.6% | [17] 104%

Cn1c2c(c(=O)[nH]c1=O)NC1=C(C(=O)c3ccccc31)C1(C=C(O)c3ccccc31)N2 (stereo unspecified)
inactive: [1] 105% | [2] 107% | [3] 111% | [4] 71.3% | [5] 111% | [6] 95.5% | [7] 95.4% | [8] 110% | [9] 117% | [10] 108% | [11] 180% | [12] 117% | [13] 123% | [14] 91% | [15] 96.5% | [16] 130% | [17] 104%

CCOC(=O)C1(Cc2ccccc2)CCN(Cc2cccc(OC)c2O)CC1
inactive: [3] 42.4% | [4] 17.2% | [5] 17.5% | [7] 22.8% | [8] 28.6% | [10] 17.2% | [11] 50.4% | [12] 20.1% | [13] 20.9% | [14] 13.9% | [15] 21% | [16] 11.9% | [17] 22.2%
active: [1] 9.49% | [2] 3.17% | [6] -8.64% | [9] 6.98%

CCOc1c(Br)cc(C2C(C(=O)OC)=CN(C)C=C2C(=O)OC)cc1OC
active: [1] 7.41% | [16] -77.5%
inactive: [2] 85.8% | [3] 83.9% | [4] 72.9% | [5] 87.5% | [6] 67.7% | [7] 83.3% | [8] 75.8% | [9] 71% | [10] 57.2% | [11] 78.1% | [12] 47.3% | [13] 58% | [14] 35.9% | [15] 59% | [17] 61.9%

CC1=C(C(=O)OCC2CCN(C(=O)OC(C)(C)C)CC2)[C@H](c2cccc(C#N)c2)C2=C(CC(C)(C)CC2=O)N1
inactive: [1] 41.5% | [2] 46.9% | [3] 75.9% | [4] 61.7% | [5] 84% | [6] 47.8% | [7] 58.3% | [8] 61.7% | [9] 50.6% | [10] 69.8% | [11] 65% | [12] 50.3% | [13] 37.2% | [14] 40.8% | [15] 26.9% | [16] 70.8% | [17] 42.4%

O=C(N/N=C/c1ccccc1O)C(=O)Nc1ccc(F)cc1
inactive: [1] 52.2% | [2] 38.7% | [3] 64.8% | [4] 27.2% | [5] 59.1% | [6] 53% | [7] 27.7% | [8] 74.6% | [9] 18.1% | [10] 52.6% | [11] 59.3% | [12] 59.3% | [13] 44.5% | [14] 20.9% | [15] 37.6% | [16] 38.8% | [17] 42.3%

CCOc1cccc(/C=N/NC(=O)C(=O)Nc2cccc(C(F)(F)F)c2)c1O
inactive: [1] 29% | [2] 25.6% | [3] 47.4% | [4] 31% | [5] 49.2% | [6] 25.3% | [7] 29.3% | [8] 69.3% | [10] 30.9% | [11] 45.4% | [12] 49.6% | [13] 32% | [14] 11.8% | [15] 32% | [17] 27.8%
active: [9] 9.74% | [16] 5.43%

Brc1ccc(Nc2nc3ccccc3nc2Nc2ccc(Br)cc2)cc1
inactive: [4] 12.7%
active: [1] -12.3% | [2] -31.4% | [3] 6.38% | [5] -16.7% | [6] 1.3% | [7] -55.4% | [8] -1.34% | [9] 5.04% | [10] -4.85% | [11] -12.6% | [12] -60.2% | [13] -69.9% | [14] 1.16% | [15] -86.3% | [16] -56.5% | [17] -55.3%

CN(C)CCCNCc1ccc(-c2ccc(F)c(Cl)c2)o1
inactive: [2] 59.3% | [3] 65.3% | [4] 59.6% | [5] 73.1% | [6] 31.6% | [7] 34.3% | [8] 57.6% | [9] 53.8% | [10] 23.2% | [11] 76.6% | [15] 12.3%
active: [1] -26.3% | [12] -41.6% | [13] -45% | [14] -33% | [16] -90.2% | [17] -19.9%

C1=CC2(C=C1)OC21CCC2(C=CC3(C2)OC3C2CCCCC2)CC1 (stereo unspecified)
inactive: [1] 103% | [2] 107% | [3] 104% | [4] 103% | [5] 109% | [6] 107% | [7] 110% | [8] 103% | [9] 98.4% | [10] 104% | [11] 107% | [12] 97.4% | [13] 109% | [14] 106% | [15] 101% | [16] 105% | [17] 105%

O=S1(=O)CCN(Cc2ccccc2)CC1
inactive: [1] 102% | [2] 111% | [3] 96.2% | [4] 107% | [5] 101% | [6] 119% | [7] 105% | [8] 109% | [9] 106% | [10] 93.3% | [11] 95.7% | [12] 97.6% | [13] 103% | [14] 104% | [15] 88.4% | [16] 101% | [17] 93.9%

O=NN(C(=O)NC1CCC(C(=O)O)CC1)C1CCC(C(=O)O)CC1 (stereo unspecified)
inactive: [1] 81.8% | [2] 99.7% | [3] 97.4% | [4] 95.8% | [5] 114% | [6] 107% | [7] 113% | [8] 107% | [9] 108% | [10] 103% | [11] 125% | [12] 106% | [13] 105% | [14] 93% | [15] 104% | [16] 104% | [17] 108%

CCN1C(=O)N(CC)C2C1NC(=S)N2/N=C/C=C/c1ccccc1OC (stereo unspecified)
inactive: [1] 16.5% | [2] 14.8% | [3] 45.2% | [4] 53.5% | [5] 33.7% | [6] 31.2% | [7] 16.6% | [8] 40.3% | [10] 65.9% | [13] 23.6% | [14] 17.8% | [16] 12.4% | [17] 15.6%
active: [9] 6.29% | [11] -5.67% | [12] -20.9% | [15] 2.3%

COc1ccc(-n2c(C(O)c3ccccc3)nn(CN3CCOCC3)c2=S)cc1 (stereo unspecified)
inactive: [1] 88.9% | [2] 107% | [3] 101% | [4] 96.1% | [5] 101% | [6] 96.6% | [7] 124% | [8] 93.3% | [9] 107% | [10] 90.4% | [11] 108% | [12] 106% | [13] 87% | [14] 105% | [15] 105% | [16] 106% | [17] 99.8%

CCOC(=O)c1c2c(c(C)n1Cc1ccc(OC)cc1)-c1oncc1CC2
inactive: [1] 62.9% | [2] 88.3% | [3] 81.7% | [4] 89.6% | [5] 105% | [6] 80.8% | [7] 98.5% | [8] 69.7% | [9] 85.8% | [10] 90.5% | [11] 104% | [12] 120% | [13] 96.4% | [14] 97.5% | [15] 80.2% | [16] 106% | [17] 87.9%

From PubChem BioAssay (NCI)
